Data reported in the supplement of paper PMC10849652.
Of roughly 7,900 targets only a part is listed; those with a hit were picked by preference. About 0.6% of all pairs of compound and target were hits.

Columns and labels:
Test in all cases: log2 fold change, soluble protein after heating vs DMSO (PISA); higher = thermal stabilisation; K562 cells, 10 uM, 30 min; active = over 0.2 and 3.5 SD of the protein, either way, in both replicates (recomputed)
bafetinib = compound: Cc1ccc(NC(=O)c2ccc(CN3CC[C@H](N(C)C)C3)c(C(F)(F)F)c2)cc1Nc1nccc(-c2cncnc2)n1 [bafetinib]
Method in brief: (§1)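 Soluble protein was defined as the supernatant after 21,000xg for 90 min. It came from K562 cells at 2×10^6 cells/mL given 10 μM compound for 30 min, heated in aliquots for 3 min across 48°C-58°C, pooled, and extracted in PBS with 0.5% NP-40 at 4°C, and was quantified by TMTpro 16plex LC-MS/MS with equalised channel sums. Thermal stability against control samples, from duplicates, is reported as log2 fold change.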

[1] = compound: Cc1cccc(CC(=O)N2CCc3c2ccc(-c2cn(C)c4ncnc(N)c24)c3F)n1
Method in brief: as §1

nilotinib = compound: Cc1cn(-c2cc(NC(=O)c3ccc(C)c(Nc4nccc(-c5cccnc5)n4)c3)cc(C(F)(F)F)c2)cn1 [nilotinib]
Method in brief: as §1

[2] = compound: Cc1nc(Nc2n[nH]c3c2CN(C(=O)N[C@H](CN(C)C)c2ccccc2)C3(C)C)c2sccc2n1
Method in brief: as §1

dasatinib = compound: Cc1nc(Nc2ncc(C(=O)Nc3c(C)cccc3Cl)s2)cc(N2CCN(CCO)CC2)n1 [dasatinib]
Method in brief: as §1

[3] = compound: Cc1ncc(-c2ccnc(Nc3ccc(S(C)(=O)=O)cc3)n2)n1C(C)C
Method in brief: as §1

[4] = compound: Cn1cc(-c2ccc3c(c2)CCN3C(=O)Cc2cccc(C(F)(F)F)c2)c2c(N)ncnc21
Method in brief: as §1

[5] = compound: Cn1cc(-c2ccc3nnc(C(F)(F)c4ccc5ncccc5c4)n3n2)cn1
Method in brief: as §1

tipifarnib = compound: Cn1cncc1[C@@](N)(c1ccc(Cl)cc1)c1ccc2c(c1)c(-c1cccc(Cl)c1)cc(=O)n2C [tipifarnib]
Method in brief: as §1

mubritinib = compound: FC(F)(F)c1ccc(/C=C/c2nc(COc3ccc(CCCCn4ccnn4)cc3)co2)cc1 [mubritinib]
Method in brief: as §1

[6] = compound: NC(=O)Nc1cc(-c2cccc(F)c2)sc1C(=O)N[C@H]1CCCNC1
Method in brief: as §1

[7] = compound: NC(=O)c1cnc(N[C@@H]2CCCC[C@@H]2N)nc1Nc1cccc(-n2nccn2)c1
Method in brief: as §1

[8] = compound: NC1(c2ccc(-c3nc4ccn5c(=O)[nH]nc5c4cc3-c3ccccc3)cc2)CCC1
Method in brief: as §1

[9] = compound: NCC(=O)Nc1ccc(-n2nc(C(F)(F)F)cc2-c2ccc3c(ccc4ccccc43)c2)cc1
Method in brief: as §1

entinostat = compound: Nc1ccccc1NC(=O)c1ccc(CNC(=O)OCc2cccnc2)cc1 [entinostat]
Method in brief: as §1

vorinostat = compound: O=C(CCCCCCC(=O)Nc1ccccc1)NO [vorinostat]
Method in brief: as §1

citarinostat = compound: O=C(CCCCCCNC(=O)c1cnc(N(c2ccccc2)c2ccccc2Cl)nc1)NO [citarinostat]
Method in brief: as §1

silmitasertib = compound: O=C(O)c1ccc2c(c1)nc(Nc1cccc(Cl)c1)c1ccncc12 [silmitasertib]
Method in brief: as §1

[10] = compound: O=C1NC(=O)C(c2cnc3ccccn23)=C1c1cn2c3c(cc(F)cc13)CN(C(=O)N1CCCCC1)CC2
Method in brief: as §1

[11] = compound: c1cc(OCCN2CCCCC2)cc(-c2n[nH]c3ccc(-c4nnc[nH]4)cc23)c1
Method in brief: as §1

Measured: log2 fold change

CD53 (UniProt P19397)
Sequence of UniProt P19397 (P19397 whole entry, looked up): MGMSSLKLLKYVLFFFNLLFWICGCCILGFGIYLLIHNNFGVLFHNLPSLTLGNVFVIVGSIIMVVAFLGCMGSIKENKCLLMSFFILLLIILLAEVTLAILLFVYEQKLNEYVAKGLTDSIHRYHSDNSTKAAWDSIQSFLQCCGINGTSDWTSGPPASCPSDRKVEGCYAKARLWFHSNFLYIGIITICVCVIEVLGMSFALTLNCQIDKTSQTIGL
inactive: bafetinib 0.091 | nilotinib 0.069 | [2] 0.002 | dasatinib 0.078 | [3] -0.003 | [4] 0.145 | [5] 0.125 | tipifarnib 0.057 | mubritinib 0.081 | [6] -0.15 | [7] 0.196 | [8] 0.133 | [9] 0.014 | entinostat -0.044 | vorinostat -0.219 | citarinostat 0.013 | silmitasertib -0.046 | [10] -0.037 | [11] -0.12
active: [1] -0.418

CLCN3 isoform 2 (UniProt P51790)
Sequence of UniProt P51790 (P51790 whole entry, looked up): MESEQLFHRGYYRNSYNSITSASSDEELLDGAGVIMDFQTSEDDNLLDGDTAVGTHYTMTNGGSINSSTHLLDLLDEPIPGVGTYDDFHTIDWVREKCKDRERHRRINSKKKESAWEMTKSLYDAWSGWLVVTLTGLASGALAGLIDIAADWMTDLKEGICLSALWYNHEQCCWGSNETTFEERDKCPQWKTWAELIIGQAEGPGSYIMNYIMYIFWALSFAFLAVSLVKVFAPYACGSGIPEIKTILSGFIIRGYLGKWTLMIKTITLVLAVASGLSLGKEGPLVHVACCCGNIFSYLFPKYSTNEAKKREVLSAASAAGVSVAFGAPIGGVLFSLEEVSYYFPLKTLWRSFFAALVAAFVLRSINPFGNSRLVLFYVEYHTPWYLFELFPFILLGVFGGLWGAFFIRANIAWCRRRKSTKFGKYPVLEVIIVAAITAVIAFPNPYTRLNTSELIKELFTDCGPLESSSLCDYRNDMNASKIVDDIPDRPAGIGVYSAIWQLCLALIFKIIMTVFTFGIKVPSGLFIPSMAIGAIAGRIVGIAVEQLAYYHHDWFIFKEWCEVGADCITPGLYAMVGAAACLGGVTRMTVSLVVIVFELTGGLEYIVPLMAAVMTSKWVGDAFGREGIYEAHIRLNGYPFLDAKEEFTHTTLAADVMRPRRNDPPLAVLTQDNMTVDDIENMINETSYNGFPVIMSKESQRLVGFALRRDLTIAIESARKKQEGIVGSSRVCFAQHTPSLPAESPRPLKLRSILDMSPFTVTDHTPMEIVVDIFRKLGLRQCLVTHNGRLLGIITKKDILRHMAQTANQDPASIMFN
inactive: bafetinib -0.044 | [1] 0.076 | nilotinib -0.016 | [2] 0.034 | dasatinib 0.027 | [3] 0.017 | [4] 0.017 | [5] 0.027 | tipifarnib 0.004 | mubritinib -0.004 | [6] 0.013 | [7] 0.014 | [8] -0.17 | [9] 0.024 | entinostat 0.019 | vorinostat 0.037 | citarinostat -0.002 | silmitasertib -0.015 | [10] -0.002 | [11] 0.283

CD63 (UniProt P08962)
Sequence of UniProt P08962 (P08962 whole entry, looked up): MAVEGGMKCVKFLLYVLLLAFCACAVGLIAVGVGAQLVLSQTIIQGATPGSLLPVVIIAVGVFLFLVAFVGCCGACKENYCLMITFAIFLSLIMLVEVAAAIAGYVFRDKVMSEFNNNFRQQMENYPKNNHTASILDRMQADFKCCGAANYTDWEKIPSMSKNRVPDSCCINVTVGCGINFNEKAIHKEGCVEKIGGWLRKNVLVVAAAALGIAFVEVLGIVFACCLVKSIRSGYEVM
inactive: bafetinib -0.069 | [1] -0.059 | nilotinib -0.023 | [2] 0.074 | dasatinib 0.021 | [3] 0.002 | [4] -0.047 | [5] 0.002 | tipifarnib 0.043 | mubritinib -0.003 | [6] -0.026 | [7] -0.001 | [8] -0.05 | [9] -0.035 | entinostat -0.004 | vorinostat -0.066 | citarinostat 0.026 | silmitasertib 0.02 | [10] 0.051 | [11] -0.063

CA8 (UniProt P35219)
Sequence of UniProt P35219 (P35219 whole entry, looked up): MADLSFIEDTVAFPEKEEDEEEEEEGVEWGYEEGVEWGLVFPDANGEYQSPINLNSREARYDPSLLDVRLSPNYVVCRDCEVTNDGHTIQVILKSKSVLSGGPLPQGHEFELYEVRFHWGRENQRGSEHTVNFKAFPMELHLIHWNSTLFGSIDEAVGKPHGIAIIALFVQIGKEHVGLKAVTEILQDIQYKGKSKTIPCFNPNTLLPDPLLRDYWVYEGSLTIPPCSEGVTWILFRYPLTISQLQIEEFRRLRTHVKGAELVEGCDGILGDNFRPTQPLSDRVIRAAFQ
inactive: bafetinib -0.042 | [1] 0.079 | nilotinib 0.006 | [2] -0.017 | dasatinib -0.187 | [3] -0.01 | [4] 0.083 | [5] -0.063 | tipifarnib -0.064 | mubritinib 0.06 | [6] 0.035 | [7] -0.069 | [8] -0.167 | [9] -0.058 | entinostat 0.049 | vorinostat 0.025 | citarinostat 0.108 | silmitasertib 0.029 | [10] -0.142 | [11] -0.027

CA1 (UniProt P00915)
Sequence of UniProt P00915 (P00915 whole entry, looked up): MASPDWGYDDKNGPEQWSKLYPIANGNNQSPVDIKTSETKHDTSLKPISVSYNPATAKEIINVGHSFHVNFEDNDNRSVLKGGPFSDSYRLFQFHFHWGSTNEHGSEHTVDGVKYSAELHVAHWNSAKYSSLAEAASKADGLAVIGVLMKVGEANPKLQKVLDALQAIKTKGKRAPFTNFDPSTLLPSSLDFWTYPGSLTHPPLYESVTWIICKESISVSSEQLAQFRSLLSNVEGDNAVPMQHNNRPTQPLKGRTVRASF
inactive: bafetinib -0.017 | [1] -0.055 | nilotinib -0.004 | [2] -0.014 | dasatinib -0.007 | [3] 0.011 | [4] 0.029 | [5] -0.008 | tipifarnib -0.011 | mubritinib 0.067 | [6] 0.01 | [7] 0.011 | [8] -0.013 | [9] 0.012 | entinostat -0.011 | citarinostat 0.074 | silmitasertib 0.013 | [10] -0.014 | [11] -0.029
active: vorinostat 0.221

CDK9 isoform 2 (UniProt P50750)
Sequence of UniProt P50750 (P50750 whole entry, looked up): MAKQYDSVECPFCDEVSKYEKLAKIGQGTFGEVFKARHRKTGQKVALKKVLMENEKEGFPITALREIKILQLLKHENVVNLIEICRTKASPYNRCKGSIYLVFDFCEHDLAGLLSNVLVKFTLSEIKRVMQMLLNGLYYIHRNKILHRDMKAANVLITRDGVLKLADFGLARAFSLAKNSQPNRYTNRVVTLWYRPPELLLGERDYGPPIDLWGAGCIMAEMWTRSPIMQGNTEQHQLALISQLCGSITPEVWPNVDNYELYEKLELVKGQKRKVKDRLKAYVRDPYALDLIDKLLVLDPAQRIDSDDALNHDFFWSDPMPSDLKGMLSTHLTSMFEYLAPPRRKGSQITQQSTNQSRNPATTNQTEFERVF
inactive: bafetinib 0.039 | [1] 0.108 | nilotinib -0.045 | [2] -0.059 | dasatinib -0.011 | [3] 0.22 | [4] -0.091 | [5] -0.013 | tipifarnib 0.068 | mubritinib -0.067 | [6] -0.05 | [7] -0.038 | [8] -0.057 | [9] 0.22 | entinostat 0.005 | vorinostat 0.102 | citarinostat -0.002 | silmitasertib -0.015 | [10] 0.152 | [11] -0.084

C19orf53 (UniProt Q9UNZ5)
inactive: bafetinib 0.271 | [1] 0.034 | nilotinib 0.029 | [2] 0.139 | dasatinib 0.222 | [3] 0.023 | [4] -0.207 | [5] -0.083 | tipifarnib 0.165 | mubritinib -0.13 | [6] 0.136 | [7] 0.061 | [8] 0.279 | [9] 0.177 | entinostat -0.026 | vorinostat -0.051 | citarinostat -0.105 | silmitasertib 0.123 | [10] 0.214 | [11] -0.155

CDK11B (UniProt P21127)
Sequence of UniProt P21127 (P21127 whole entry, looked up): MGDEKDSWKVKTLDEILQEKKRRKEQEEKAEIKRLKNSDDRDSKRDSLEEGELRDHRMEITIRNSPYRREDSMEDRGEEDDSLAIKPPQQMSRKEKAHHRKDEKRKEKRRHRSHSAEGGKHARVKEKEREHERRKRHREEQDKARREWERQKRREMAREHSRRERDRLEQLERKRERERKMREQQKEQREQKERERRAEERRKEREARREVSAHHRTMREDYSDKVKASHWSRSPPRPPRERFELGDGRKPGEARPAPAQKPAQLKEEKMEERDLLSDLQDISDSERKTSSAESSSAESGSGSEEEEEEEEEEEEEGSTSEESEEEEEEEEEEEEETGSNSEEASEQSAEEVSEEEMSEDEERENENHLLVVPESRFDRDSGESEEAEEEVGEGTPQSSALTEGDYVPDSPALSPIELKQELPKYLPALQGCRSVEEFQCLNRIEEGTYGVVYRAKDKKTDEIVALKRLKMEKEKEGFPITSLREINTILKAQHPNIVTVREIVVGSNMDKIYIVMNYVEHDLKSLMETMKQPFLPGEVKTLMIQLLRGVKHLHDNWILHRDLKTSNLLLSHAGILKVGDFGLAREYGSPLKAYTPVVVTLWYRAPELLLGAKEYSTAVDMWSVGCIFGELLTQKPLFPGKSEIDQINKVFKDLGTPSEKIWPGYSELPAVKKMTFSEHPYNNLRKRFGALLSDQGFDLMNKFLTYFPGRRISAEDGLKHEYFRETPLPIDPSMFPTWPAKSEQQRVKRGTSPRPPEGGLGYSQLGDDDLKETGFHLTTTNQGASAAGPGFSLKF
inactive: bafetinib 0.027 | [1] -0.009 | nilotinib 0.106 | [2] -0.038 | dasatinib 0.014 | [3] -0.036 | [4] 0.007 | [5] 0.228 | tipifarnib 0.104 | mubritinib 0.085 | [6] -0.114 | [7] -0.012 | [8] 0.031 | [9] 0.006 | entinostat -0.111 | vorinostat 0.064 | citarinostat -0.047 | silmitasertib -0.061 | [10] 0.072 | [11] -0.301
